# Experimental data: PubChem BioAssay AID1159580 (chemical genetic matrix, 2015)
# The whole screen tested about 5,500 compounds, of which about 2,000 (36%) were called active. Inconclusive results (about 18%) are left out. This is one part of the list. Values without a mark were called inactive. No stated cut-off is given here; in the data, active means normalized growth mostly below about 0.91 (no sharp cut-off); inconclusive means no clear call, values can overlap the other calls; inactive means mostly above about 0.92.
# Assay: chemical genetic growth profiling, strain panel (AID 1159580);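 further: tested at 20 µM; growth read once vehicle control cultures reached saturation at 30 °C; 1 = growth at the plate median or of vehicle wells; lower values mean less growth of the strain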
# Conditions: S. cerevisiae deletion strains, growth OD
# [1] = locus YAL021C, strain ccr4, active compounds read low
# [2] = locus YAL026C, strain drs2, active compounds read low
# [3] = locus YAL030W, strain snc1, active compounds read low
# [4] = locus YBL061C, strain skt5, active compounds read low
# [5] = locus YBR009C, strain hhf1, active compounds read low
# [6] = locus YBR023C, strain chs3, active compounds read low
# [7] = locus YBR171W, strain sec66, active compounds read low
# [8] = locus YBR231C, strain swc5, active compounds read low
# [9] = locus YBR279W, strain paf1, active compounds read low
# [10] = locus YCL011C, strain gbp2, active compounds read low
# [11] = locus YCL016C, strain dcc1, active compounds read low
# [12] = locus YCL069W, strain vba3, active compounds read low
# [13] = locus YCR088W, strain abp1, active compounds read low
# [14] = locus YDL005C, strain med2, active compounds read low
# [15] = locus YDL040C, strain nat1, active compounds read low
# [16] = locus YDR001C, strain nth1, active compounds read low
# [17] = locus YDR069C, strain doa4, active compounds read low
# [18] = locus YDR137W, strain rgp1, active compounds read low
# [19] = locus YDR159W, strain sac3, active compounds read low
# [20] = locus YDR297W, strain sur2, active compounds read low
# [21] = locus YDR334W, strain swr1, active compounds read low
# [22] = locus YDR335W, strain msn5, active compounds read low
# [23] = locus YDR392W, strain spt3, active compounds read low
# [24] = locus YEL003W, strain gim4, active compounds read low
# [25] = locus YEL037C, strain rad23, active compounds read low
# [26] = locus YEL061C, strain CIN8 (second series), active compounds read low
# [27] = locus YER015W, strain faa2, active compounds read low
# [28] = locus YER016W, strain bim1, active compounds read low
# [29] = locus YER111C, strain swi4, active compounds read low
# [30] = locus YER155C, strain BEM2 (second series), active compounds read low
# [31] = locus YFR010W, strain ubp6, active compounds read low
# [32] = locus YGL167C, strain pmr1, active compounds read low
# [33] = locus YGL173C, strain kem1, active compounds read low
# [34] = locus YGL227W, strain vid30, active compounds read low
# [35] = locus YGL240W, strain doc1, active compounds read low
# [36] = locus YGL253W, strain hxk2, active compounds read low
# [37] = locus YHR013C, strain ard1, active compounds read low
# [38] = locus YHR027C, strain rpn1, active compounds read low
# [39] = locus YHR030C, strain SLT2, active compounds read low
# [40] = locus YHR079C, strain IRE1, active compounds read low
# [41] = locus YHR142W, strain chs7, active compounds read low
# [42] = locus YJL092W, strain hpr5, active compounds read low
# [43] = locus YJL095W, strain BCK1 (second series), active compounds read low
# [44] = locus YJL095W, strain BCK1, active compounds read low
# [45] = locus YJL115W, strain asf1, active compounds read low
# [46] = locus YJL129C, strain trk1, active compounds read low
# [47] = locus YJL154C, strain vps35, active compounds read low
# [48] = locus YJL164C, strain tpk1, active compounds read low
# [49] = locus YJL166W, strain qcr8, active compounds read low
# [50] = locus YJL187C, strain SWE1, active compounds read low
# [51] = locus YJR066W, strain TOR1, active compounds read low
# [52] = locus YKL160W, strain elf1, active compounds read low
# [53] = locus YKR026C, strain gcn3, active compounds read low
# [54] = locus YKR091W, strain srl3, active compounds read low
# [55] = locus YLL001W, strain dnm1, active compounds read low
# [56] = locus YLL026W, active compounds read low
# [57] = locus YLL041C, strain sdh2, active compounds read low
# [58] = locus YLR027C, strain aat2, active compounds read low
# [59] = locus YLR113W, strain HOG1, active compounds read low
# [60] = locus YLR221C, strain rsa3, active compounds read low
# [61] = locus YLR258W, strain gsy2, active compounds read low
# [62] = locus YLR262C, strain YPT6 (second series), active compounds read low
# [63] = locus YLR320W, strain mms22, active compounds read low
# [64] = locus YLR342W, strain FKS1, active compounds read low
# [65] = locus YLR357W, strain rsc2, active compounds read low
# [66] = locus YLR370C, strain arc18, active compounds read low
# [67] = locus YLR384C, strain iki3, active compounds read low
# [68] = locus YML120C, strain ndi1, active compounds read low
# [69] = locus YMR058W, strain fet3, active compounds read low
# [70] = locus YMR125W, strain sto1, active compounds read low
# [71] = locus YMR129W, active compounds read low
# [72] = locus YMR205C, strain PFK2, active compounds read low
# [73] = locus YMR231W, strain pep5, active compounds read low
# [74] = locus YNL071W, strain lat1, active compounds read low
# [75] = locus YNL183C, strain NPR1, active compounds read low
# [76] = locus YNL209W, strain ssb2, active compounds read low
# [77] = locus YNL248C, strain rpa49, active compounds read low
# [78] = locus YNL322C, strain KRE1 (second series), active compounds read low
# [79] = locus YNR049C, strain mso1, active compounds read low
# [80] = locus YOR001W, strain rrp6, active compounds read low
# [81] = locus YOR070C, strain gyp1, active compounds read low
# [82] = locus YOR080W, strain dia2, active compounds read low
# [83] = locus YOR083W, strain WHI5, active compounds read low
# [84] = locus YOR106W, strain vam3, active compounds read low
# [85] = locus YOR231W, strain MKK1, active compounds read low
# [86] = locus YOR265W, strain rbl2, active compounds read low
# [87] = locus YOR270C, strain vph1, active compounds read low
# [88] = locus YOR290C, strain snf2, active compounds read low
# [89] = locus YPL051W, strain arl3, active compounds read low
# [90] = locus YPL078C, strain atp4, active compounds read low
# [91] = locus YPL106C, strain sse1, active compounds read low
# [92] = locus YPL240C, strain hsp82, active compounds read low
# [93] = locus YPL256C, strain CLN2, active compounds read low
compound,measurement,setting,value
COC(=O)[C@H](c1ccccc1Cl)N1CCc2sccc2C1,normalized growth,[1],0.993
same,normalized growth,[2],0.99
same,normalized growth,[3],0.982
same,normalized growth,[4],0.994
same,normalized growth,[5],0.989
same,normalized growth,[6],0.981
same,normalized growth,[7],0.973
same,normalized growth,[8],0.998
same,normalized growth,[9],0.986
same,normalized growth,[10],0.968
same,normalized growth,[11],0.993
same,normalized growth,[12],0.991
same,normalized growth,[13],0.976
same,normalized growth,[14],0.991
same,normalized growth,[15],0.961
same,normalized growth,[16],0.985
same,normalized growth,[17],1.01
same,normalized growth,[18],0.912
same,normalized growth,[19],0.987
same,normalized growth,"locus YDR195W, strain ref2",0.971
same,normalized growth,[20],0.983
same,normalized growth,[21],0.995
same,normalized growth,[22],1.01
same,normalized growth,[23],0.984
same,normalized growth,[24],0.969
same,normalized growth,[25],0.981
same,normalized growth,[26],0.98
same,normalized growth,[27],0.986
same,normalized growth,[28],0.98
same,normalized growth,[29],0.972
same,normalized growth,[30],0.97
same,normalized growth,[31],1
same,normalized growth,[32],0.967
same,normalized growth,[33],0.979
same,normalized growth,[34],0.988
same,normalized growth,[35],0.989
same,normalized growth,[36],1
same,normalized growth,[37],1.07
same,normalized growth,[38],0.987
same,normalized growth,[39],0.961
same,normalized growth,[40],0.956
same,normalized growth,[41],1.01
same,normalized growth,[42],0.98
same,normalized growth,[43],0.983
same,normalized growth,[44],0.98
same,normalized growth,[45],1
same,normalized growth,[46],0.959
same,normalized growth,[47],0.97
same,normalized growth,[48],0.976
same,normalized growth,[49],0.991
same,normalized growth,[50],0.984
same,normalized growth,[51],0.982
same,normalized growth,[52],0.988
same,normalized growth,[53],1
same,normalized growth,[54],0.983
same,normalized growth,[55],1.01
same,normalized growth,[56],0.977
same,normalized growth,[57],0.991
same,normalized growth,[58],0.983
same,normalized growth,[59],0.932
same,normalized growth,[60],0.992
same,normalized growth,[61],0.982
same,normalized growth,[62],0.95
same,normalized growth,[63],0.963
same,normalized growth,[64],0.982
same,normalized growth,[65],1.09
same,normalized growth,[66],0.975
same,normalized growth,[67],0.975
same,normalized growth,[68],0.961
same,normalized growth,[69],0.989
same,normalized growth,[70],0.993
same,normalized growth,[71],0.979
same,normalized growth,[72],0.971
same,normalized growth,[73],0.995
same,normalized growth,[74],0.968
same,normalized growth,[75],0.941
same,normalized growth,[76],0.998
same,normalized growth,[77],1.07
same,normalized growth,[78],0.981
same,normalized growth,[79],0.978
same,normalized growth,[80],1
same,normalized growth,[81],0.986
same,normalized growth,[82],0.994
same,normalized growth,[83],0.981
same,normalized growth,[84],1.03
same,normalized growth,[85],0.938
same,normalized growth,[86],0.985
same,normalized growth,[87],1.02
same,normalized growth,[88],1.02
same,normalized growth,[89],0.992
same,normalized growth,[90],0.996
same,normalized growth,[91],0.987
same,normalized growth,[92],0.986
same,normalized growth,[93],0.894
Clc1ccccc1CN1CCc2sccc2C1,normalized growth,[1],1.01
same,normalized growth,[2],1.01
same,normalized growth,[3],1.01
same,normalized growth,[4],1
same,normalized growth,[5],1.01
same,normalized growth,[6],1.01
same,normalized growth,[7],1.02
same,normalized growth,[8],1.02
same,normalized growth,[9],1.02
same,normalized growth,[10],1.01
same,normalized growth,[11],1.01
same,normalized growth,"locus YCL061C, strain MRC1, active compounds read low",1.01
same,normalized growth,[12],1.01
same,normalized growth,[13],1
same,normalized growth,[14],1.03
same,normalized growth,[15],1.01
same,normalized growth,[16],1.01
same,normalized growth,[17],1
same,normalized growth,[18],0.879
same,normalized growth,[19],1.03
same,normalized growth,"locus YDR195W, strain ref2",1.05
same,normalized growth,[20],1.01
same,normalized growth,[21],1.01
same,normalized growth,[22],1.01
same,normalized growth,[23],0.77
same,normalized growth,[24],1.01
same,normalized growth,[25],0.985
same,normalized growth,[26],1
same,normalized growth,[27],1.01
same,normalized growth,[28],1.01
same,normalized growth,[29],1.01
same,normalized growth,[30],0.928
same,normalized growth,[31],0.995
same,normalized growth,[32],1
same,normalized growth,[33],1.01
same,normalized growth,[34],1.02
same,normalized growth,[35],0.947
same,normalized growth,[36],1
same,normalized growth,[37],1.07
same,normalized growth,[38],1.01
same,normalized growth,[39],1.04
same,normalized growth,[40],1.03
same,normalized growth,[41],0.961
same,normalized growth,[42],1
same,normalized growth,[43],1.01
same,normalized growth,[44],0.985
same,normalized growth,[45],1
same,normalized growth,[46],0.973
same,normalized growth,[47],1.01
same,normalized growth,[48],0.994
same,normalized growth,[49],0.981
same,normalized growth,[50],1.01
same,normalized growth,[51],0.969
same,normalized growth,[52],0.987
same,normalized growth,[53],0.994
same,normalized growth,[54],1.01
same,normalized growth,[55],1.02
same,normalized growth,[56],1.01
same,normalized growth,[57],1
same,normalized growth,[58],1.01
same,normalized growth,[59],0.98
same,normalized growth,[60],0.983
same,normalized growth,[61],1.01
same,normalized growth,[62],0.884
same,normalized growth,[63],0.927
same,normalized growth,[64],1.01
same,normalized growth,[65],1.04
same,normalized growth,[66],1.01
same,normalized growth,[67],1.01
same,normalized growth,[68],0.986
same,normalized growth,[69],1.01
same,normalized growth,[70],1.04
same,normalized growth,[71],1.01
same,normalized growth,[72],0.998
same,normalized growth,[73],1.01
same,normalized growth,[74],0.906 (active)
same,normalized growth,[75],0.949
same,normalized growth,[76],1.01
same,normalized growth,[77],0.953
same,normalized growth,[78],1.01
same,normalized growth,[79],1.01
same,normalized growth,[80],0.988
same,normalized growth,[81],1
same,normalized growth,[82],1.01
same,normalized growth,[83],0.982
same,normalized growth,[84],0.977
same,normalized growth,[85],1.02
same,normalized growth,[86],1.01
same,normalized growth,[87],0.952
same,normalized growth,[88],1
same,normalized growth,[89],0.973
same,normalized growth,[90],0.964
same,normalized growth,[91],1.01
same,normalized growth,[92],1
same,normalized growth,[93],1.02
N.N.O=C(O)C1(C(=O)O)CCC1.[Pt+2],normalized growth,"locus YAL040C, strain CLN3, active compounds read low",0.986
same,normalized growth,"locus YCL061C, strain MRC1 (second series), active compounds read low",1
same,normalized growth,"locus YDR150W, strain NUM1, active compounds read low",1
same,normalized growth,"locus YDR363W, strain ESC2, active compounds read low",0.988
same,normalized growth,"locus YER002W, strain NOP16, active compounds read low",1.02
same,normalized growth,"locus YMR307W, strain GAS1, active compounds read low",0.984
same,normalized growth,"locus YNL175C, strain NOP13, active compounds read low",0.998
same,normalized growth,"locus YNL197C, strain WHI3, active compounds read low",1.04
same,normalized growth,"locus YNL224C, strain SQS1, active compounds read low",1
same,normalized growth,"locus YOR083W, strain WHI5 (second series), active compounds read low",0.995
same,normalized growth,"locus YPL055C, strain LGE1, active compounds read low",0.998
